Activity calls are given as the source filed them. How the source made its calls: active means hit-call score of the fitted dose curve at least 0.9, where 1 is the maximum; inactive means score below 0.9.
Key:
[1] = ATG_E_Box_CIS: Attagene CIS-FACTORIAL HepG2 Assay for human Enhancer Box (E-box) (AID 2282936); conditions: HepG2 E-box cis-reporter transcription, actives raise or lower the signal
Procedure, shortened: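 HepG2 cells transiently transfected with multiplexed cis-element reporter units sensing endogenous transcription factor activity; 24 h compound exposure. Reporter mRNA measured by RT-PCR, 6-FAM primer extension, HpaI digestion and capillary electrophoresis; bidirectional fit versus DMSO.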

[2] = ATG_M_61_CIS: Attagene CIS-FACTORIAL HepG2 Assay for M61 Transcription Factor (Internal Marker) (AID 2282937); conditions: HepG2 Attagene CIS-FACTORIAL M61 internal marker reporter; actives raise or lower the signal
Procedure, shortened: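 HepG2 cells transiently transfected with multiplexed cis-promoter reporter units reporting endogenous transcription factor activity, measured 24 h after dosing. Reporter mRNA quantified by RT-PCR and capillary electrophoresis; bidirectional fit against DMSO baseline.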

[3] = ATG_EGR_CIS: Attagene CIS-FACTORIAL HepG2 Assay for human Early Growth Response 1 (EGR1) (AID 2282938); conditions: HepG2 Attagene CIS-FACTORIAL EGR reporter mRNA; actives raise or lower the signal
Procedure, shortened: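 HepG2 cells transiently transfected with cis-element-driven multiplexed reporter units, dosed for 24 h. EGR1-element reporter mRNA quantified by RT-PCR, 6-FAM labelling, HpaI digestion and capillary electrophoresis; bidirectional fit versus DMSO.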

[4] = ATG_M_19_CIS: Attagene CIS-FACTORIAL HepG2 Assay for M19 Transcription Factor (Internal Marker) (AID 2282939); conditions: HepG2 Attagene CIS-FACTORIAL M19 internal marker reporter; actives raise or lower the signal
Procedure, shortened: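 Transfect HepG2 with MRTU reporter library → dose chemical, 24 h → isolate total RNA, reverse-transcribe with oligo(dT) → PCR, 6-FAM label, HpaI cut (2 h, 37 C) → capillary electrophoresis. Bidirectional fit vs DMSO.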

[5] = ATG_ERE_CIS: Attagene CIS-FACTORIAL HepG2 Assay for Estrogen Response Element (ERE) (AID 2282940); conditions: HepG2 ERE cis-reporter, Attagene RNA transcript; actives raise or lower the signal
Procedure, shortened: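 Transient MRTU transfection of human HepG2; cis-element promoters; 24 h dosing; total RNA → RT (oligo dT) → PCR → 6-FAM primer extension → HpaI digest → CE fluorescence. Bidirectional fit, DMSO baseline.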

[6] = ATG_Ets_CIS: Attagene CIS-FACTORIAL HepG2 Assay for human Erythroblast Transformation Specific (ETS) (AID 2282941); conditions: HepG2 ETS cis-reporter transcription, actives raise or lower the signal
Procedure, shortened: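 After transient cis-reporter transfection, HepG2 cells receive test chemical for 24 h. Reporter mRNA levels, measured by RT-PCR and capillary electrophoresis fluorescence, are analysed bidirectionally relative to the DMSO baseline.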

[7] = biological target: Hepatocyte nuclear factor 3-beta (Homo sapiens) (UniProt Q9Y261); test: ATG_FoxA2_CIS: Attagene CIS-FACTORIAL HepG2 Assay for human Forkhead box A2 (FOXA2) (AID 2282942); conditions: HepG2 cis-reporter transcription factor activity, 24 h; actives raise or lower the signal
Chain of Hepatocyte nuclear factor 3-beta (Homo sapiens) (Q9Y261 whole entry, looked up): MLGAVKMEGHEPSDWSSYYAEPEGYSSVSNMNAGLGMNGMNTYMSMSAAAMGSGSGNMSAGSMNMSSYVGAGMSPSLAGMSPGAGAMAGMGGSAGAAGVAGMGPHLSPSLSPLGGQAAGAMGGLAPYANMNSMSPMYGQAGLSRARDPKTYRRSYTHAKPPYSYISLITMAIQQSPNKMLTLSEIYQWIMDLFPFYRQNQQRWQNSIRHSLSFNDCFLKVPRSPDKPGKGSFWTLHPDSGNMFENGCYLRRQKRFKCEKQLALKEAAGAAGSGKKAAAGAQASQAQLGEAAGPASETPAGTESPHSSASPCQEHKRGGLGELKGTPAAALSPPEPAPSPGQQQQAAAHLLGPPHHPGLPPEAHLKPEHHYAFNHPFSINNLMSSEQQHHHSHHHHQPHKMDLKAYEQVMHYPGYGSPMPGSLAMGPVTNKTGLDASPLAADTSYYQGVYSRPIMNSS
Procedure, shortened: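 HepG2 transiently transfected with a multiplexed cis-promoter reporter library read endogenous FOXA2 activity. After 24 h compound exposure, reporter mRNA was quantified by RT-PCR, HpaI digestion and capillary electrophoresis. Bidirectional fit against DMSO.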

[8] = ATG_FoxO_CIS: Attagene CIS-FACTORIAL HepG2 Assay for human Forkhead box O (FoxO) (AID 2282943); conditions: HepG2 Attagene cis-reporter, FoxO element, mRNA; actives raise or lower the signal
Procedure, shortened: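 HepG2 cells transiently transfected with cis-promoter-driven multiple reporter transcription units; 24 h after chemical dosing, reporter mRNA quantified by RT-PCR, fluorescent primer extension, HpaI digestion and capillary electrophoresis. Bidirectional fitting versus DMSO baseline.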

[9] = ATG_GATA_CIS: Attagene CIS-FACTORIAL HepG2 Assay for human GATA Binding Protein (AID 2282944); conditions: HepG2 GATA cis-element reporter, Attagene multiplex mRNA; actives raise or lower the signal
Procedure, shortened: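 Transient MRTU transfection, HepG2, 24 h compound exposure. Total RNA → oligo(dT) RT → PCR → 6-FAM primer extension → HpaI cut → CE. Bidirectional fit vs DMSO.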

[10] = ATG_GLI_CIS: Attagene CIS-FACTORIAL HepG2 Assay for human Zinc Finger Protein GLI1 (AID 2282945); conditions: HepG2, Attagene cis-factorial reporter mRNA, GLI element; actives raise or lower the signal
Procedure, shortened: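 HepG2 cells transiently transfected with cis-promoter multiplexed reporter units report endogenous transcription factor activity. After 24 h chemical exposure, reporter mRNA was quantified by RT-PCR, 6-FAM labelling, HpaI digestion and capillary electrophoresis, with bidirectional fitting against DMSO.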

[11] = biological target: Bile acid receptor (Homo sapiens) (UniProt Q96RI1); test: ATG_IR1_CIS: Attagene CIS-FACTORIAL HepG2 Assay for human Nuclear Receptor Subfamily 1 Group H Member 4 (NR1H4), IR1 submotif (AID 2282946); conditions: IR1 reporter transcription, actives raise or lower the signal
Chain of Bile acid receptor (Homo sapiens) (Q96RI1 whole entry, looked up): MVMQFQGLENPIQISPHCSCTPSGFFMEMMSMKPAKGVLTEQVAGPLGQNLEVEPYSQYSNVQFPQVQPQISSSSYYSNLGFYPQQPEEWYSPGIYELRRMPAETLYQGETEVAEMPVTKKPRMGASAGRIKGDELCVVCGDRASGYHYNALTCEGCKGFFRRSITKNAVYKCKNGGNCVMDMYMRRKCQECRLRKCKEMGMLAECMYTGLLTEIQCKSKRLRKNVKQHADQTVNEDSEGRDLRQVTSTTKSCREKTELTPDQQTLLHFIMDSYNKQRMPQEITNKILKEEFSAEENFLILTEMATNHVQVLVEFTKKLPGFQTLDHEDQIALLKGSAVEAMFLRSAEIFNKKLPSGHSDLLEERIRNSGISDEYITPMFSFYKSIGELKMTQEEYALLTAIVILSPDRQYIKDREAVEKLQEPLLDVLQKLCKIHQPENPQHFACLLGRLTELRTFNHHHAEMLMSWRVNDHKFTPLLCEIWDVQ
Procedure, shortened: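 Transient MRTU transfection, HepG2; 24 h dosing; RNA → RT-PCR → 6-FAM primer extension → HpaI digest → capillary electrophoresis fluorescence. Gain/loss of signal fitted relative to DMSO.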

[12] = ATG_GRE_CIS: Attagene CIS-FACTORIAL HepG2 Assay for human Glucocorticoid Response Elements (GRE) (AID 2282947); conditions: HepG2 GRE cis-reporter, Attagene multiplex mRNA; actives raise or lower the signal
Procedure, shortened: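 HepG2 cells transiently transfected with multiple cis-promoter reporter units measure endogenous TF activity; 24 h compound exposure. Reporter mRNA quantified by RT-PCR, FAM labelling, HpaI digestion and capillary electrophoresis; bidirectional fit vs DMSO baseline.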

[13] = ATG_ISRE_CIS: Attagene CIS-FACTORIAL HepG2 Assay for human Interferon Regulatory Factor 1 (IRF1) binding to an Interferon-Stimulated Response Element (ISRE) (AID 2282948); conditions: HepG2 ISRE cis-reporter (Attagene), mRNA transcription readout; actives raise or lower the signal
Procedure, shortened: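 Quantitation relies on labelled RT-PCR fragments separated by capillary electrophoresis. Human HepG2 cells bearing cis-promoter reporter constructs were treated 24 h; DMSO served as baseline for bidirectional fitting.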

[14] = ATG_M_32_CIS: Attagene CIS-FACTORIAL HepG2 Assay for M32 Transcription Factor (Internal Marker) (AID 2282949); conditions: HepG2 Attagene cis-factorial M32 reporter, mRNA; actives raise or lower the signal;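 further: background control marker of the multiplexed CIS panel rather than a real target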
Procedure, shortened: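 Internal background marker read-out: RT-PCR/capillary electrophoresis fluorescence of reporter transcripts from transiently transfected HepG2 cells after 24 h chemical exposure. Activity fitted bidirectionally relative to DMSO negative control.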

[15] = ATG_M_06_CIS: Attagene CIS-FACTORIAL HepG2 Assay for M06 Transcription Factor (Internal Marker) (AID 2282950); conditions: HepG2 Attagene CIS-FACTORIAL M06 internal marker reporter; actives raise or lower the signal
Procedure, shortened: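 Read-out is fluorescence of labelled reporter cDNA fragments resolved by capillary electrophoresis after RT-PCR. Cells: HepG2 carrying transfected cis-promoter reporter units, treated 24 h. Gain or loss of signal fitted relative to DMSO.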

[16] = biological target: Hypoxia-inducible factor 1-alpha (Homo sapiens) (UniProt Q16665); test: ATG_HIF1a_CIS: Attagene CIS-FACTORIAL HepG2 Assay for human Hypoxia Inducible Factor 1 (HIF1A) (AID 2282951); conditions: HepG2 Attagene cis-factorial HIF1a reporter transcription; actives raise or lower the signal
Chain of Hypoxia-inducible factor 1-alpha (Homo sapiens) (Q16665 whole entry, looked up): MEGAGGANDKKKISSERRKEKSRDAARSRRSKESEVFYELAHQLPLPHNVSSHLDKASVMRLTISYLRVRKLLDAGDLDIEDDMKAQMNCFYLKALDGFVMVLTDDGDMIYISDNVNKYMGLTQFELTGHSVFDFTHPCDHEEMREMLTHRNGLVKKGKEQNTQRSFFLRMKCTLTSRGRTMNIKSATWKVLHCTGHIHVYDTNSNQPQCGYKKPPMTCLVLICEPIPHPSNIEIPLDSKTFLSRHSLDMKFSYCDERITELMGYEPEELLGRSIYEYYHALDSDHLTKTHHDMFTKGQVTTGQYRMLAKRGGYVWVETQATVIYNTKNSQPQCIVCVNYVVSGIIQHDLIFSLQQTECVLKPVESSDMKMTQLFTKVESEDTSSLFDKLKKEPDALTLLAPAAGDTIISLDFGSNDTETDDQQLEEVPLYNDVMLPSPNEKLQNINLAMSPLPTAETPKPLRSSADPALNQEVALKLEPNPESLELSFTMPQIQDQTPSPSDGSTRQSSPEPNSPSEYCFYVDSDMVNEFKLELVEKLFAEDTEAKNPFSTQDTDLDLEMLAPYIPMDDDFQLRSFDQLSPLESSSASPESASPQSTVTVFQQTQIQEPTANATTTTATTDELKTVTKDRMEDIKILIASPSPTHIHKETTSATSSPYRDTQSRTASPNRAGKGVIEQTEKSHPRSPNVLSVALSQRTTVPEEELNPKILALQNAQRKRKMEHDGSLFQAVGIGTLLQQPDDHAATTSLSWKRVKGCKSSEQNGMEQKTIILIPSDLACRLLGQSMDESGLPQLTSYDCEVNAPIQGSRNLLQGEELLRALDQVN
Procedure, shortened: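 HepG2 cells transiently transfected with multiple cis-regulated reporter transcription units measure endogenous transcription factor activity. After 24 h exposure, reporter mRNA is quantified by RT-PCR with 6-FAM labelling, HpaI digestion and capillary electrophoresis. Bidirectional fitting against DMSO.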

[17] = biological target: Heat shock factor protein 1 (Homo sapiens) (UniProt Q00613); test: ATG_HSE_CIS: Attagene CIS-FACTORIAL HepG2 Assay for human Heat Shock Transcription Factor 1 (HSE) (AID 2282953); conditions: HepG2 HSE cis-reporter, Attagene RNA transcription; actives raise or lower the signal
Chain of Heat shock factor protein 1 (Homo sapiens) (Q00613 whole entry, looked up): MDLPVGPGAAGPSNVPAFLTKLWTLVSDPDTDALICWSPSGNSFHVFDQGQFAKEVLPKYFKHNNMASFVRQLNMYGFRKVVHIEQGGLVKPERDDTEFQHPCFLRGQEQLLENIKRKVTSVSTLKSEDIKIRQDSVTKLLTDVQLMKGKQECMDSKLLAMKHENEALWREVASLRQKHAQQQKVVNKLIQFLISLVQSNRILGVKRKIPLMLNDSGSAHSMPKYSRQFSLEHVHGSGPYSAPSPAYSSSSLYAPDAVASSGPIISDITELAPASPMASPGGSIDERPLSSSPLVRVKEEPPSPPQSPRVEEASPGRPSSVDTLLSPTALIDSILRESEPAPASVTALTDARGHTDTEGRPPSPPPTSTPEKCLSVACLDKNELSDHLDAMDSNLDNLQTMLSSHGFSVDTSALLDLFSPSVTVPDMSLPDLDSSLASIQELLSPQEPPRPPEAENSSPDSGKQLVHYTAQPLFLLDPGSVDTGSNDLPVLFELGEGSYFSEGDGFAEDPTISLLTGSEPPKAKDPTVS
Procedure, shortened: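 HepG2, transient MRTU transfection, cis-promoter reporters (endogenous TF activity). 24 h compound. RNA → oligo(dT) RT → PCR → 6-FAM primer extension → HpaI cut → CE. Bidirectional fit vs DMSO.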

[18] = ATG_MRE_CIS: Attagene CIS-FACTORIAL HepG2 Assay for human Metal Responsive Element (MRE) (AID 2282954); conditions: HepG2 MRE cis-reporter transcription, Attagene multiplex; actives raise or lower the signal
Procedure, shortened: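 HepG2 cells transiently transfected with multiple cis-element reporter units measure endogenous MTF1-driven transcription. After 24 h compound exposure, reporter mRNA is quantified by RT-PCR with 6-FAM labelling, HpaI digestion and capillary electrophoresis; bidirectional fits versus DMSO.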

[19] = ATG_PBREM_CIS: Attagene CIS-FACTORIAL HepG2 Assay for human Phenobarbital-responsive Enhancer Module (PBREM) (AID 2282955); conditions: HepG2 PBREM cis-reporter, Attagene multiplexed transcription; actives raise or lower the signal
Procedure, shortened: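 HepG2 cells transiently transfected with multiple cis-regulated reporter units measure endogenous transcription factor activity; 24 h compound exposure. Reporter mRNA quantified by RT-PCR, fluorescent labelling, HpaI digestion and capillary electrophoresis; bidirectional fit versus DMSO.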

[20] = biological target: Hepatocyte nuclear factor 6 (Homo sapiens) (UniProt Q9UBC0); test: ATG_HNF6_CIS: Attagene CIS-FACTORIAL HepG2 Assay for human Hepatocyte Nuclear Factor 6 (HNF6) (AID 2282952); conditions: HepG2 Attagene cis-factorial HNF6 reporter transcription; actives raise or lower the signal
Chain of Hepatocyte nuclear factor 6 (Homo sapiens) (Q9UBC0 whole entry, looked up, the tested form may be a part): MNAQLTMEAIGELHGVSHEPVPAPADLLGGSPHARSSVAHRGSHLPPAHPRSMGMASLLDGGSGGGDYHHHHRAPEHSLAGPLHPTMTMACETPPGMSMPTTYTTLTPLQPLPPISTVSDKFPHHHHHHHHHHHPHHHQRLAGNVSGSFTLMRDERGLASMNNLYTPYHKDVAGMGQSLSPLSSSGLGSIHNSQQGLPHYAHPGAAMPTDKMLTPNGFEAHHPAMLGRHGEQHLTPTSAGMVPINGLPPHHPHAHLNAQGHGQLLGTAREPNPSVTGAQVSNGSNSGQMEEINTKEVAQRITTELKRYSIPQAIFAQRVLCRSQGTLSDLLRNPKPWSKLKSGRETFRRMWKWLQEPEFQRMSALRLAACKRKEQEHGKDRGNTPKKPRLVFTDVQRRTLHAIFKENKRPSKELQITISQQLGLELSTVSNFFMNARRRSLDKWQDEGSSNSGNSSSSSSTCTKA
Procedure, shortened: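 HepG2 cells transiently transfected with cis-element-driven multiplexed reporter units measuring endogenous transcription factor activity. After 24 h exposure, reporter mRNA quantified by RT-PCR, FAM-labelled fragments and capillary electrophoresis; bidirectional fitting versus DMSO.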

Measured: AC50

Cc1cc(O)c(Cl)c(C)c1Cl
active: [5] 28.3 µM
not listed: [20]
inactive: all other assays above

C=C1[C@H]2CC[C@@H]3[C@H]2C(C)(C)CCC[C@]13C
inactive: all assays above

C=CC(=O)OCC(Br)CBr (stereo not drawn)
active: [1] 72.9 µM | [3] 52.8 µM | [7] 131 µM | [11] 65.3 µM | [13] 100 µM | [17] 155 µM
not listed: [19]
inactive: all other assays above

O=C1C=CC(=O)O1
not listed: [19] | [20]
inactive: all other assays above

CC(C)(C)c1ccc(-c2ccc(C(C)(C)C)cc2)cc1
not listed: [17]
inactive: all other assays above

O=C1Nc2ccccc2C1(c1ccc(O)cc1)c1ccc(O)cc1
active: [1] 71.9 µM | [3] 71.7 µM | [6] 48.8 µM | [8] 100 µM | [10] 70.8 µM | [11] 148 µM | [13] 84.2 µM | [16] 57.2 µM | [18] 70.4 µM
not listed: [17] | [19]
inactive: all other assays above

COC(=O)c1sccc1S(N)(=O)=O
inactive: all assays above
